A selection: hits, their analogues and other compounds. The true share with any hit is near 12%.
BAZ2B block: qHTS Assay for Inhibitors of BAZ2B. Bromodomain adjacent to zinc finger domain protein 2B (Homo sapiens), Q9UIF8. AlphaScreen BAZ2B-H3K14Ac peptide displacement. Potency, µM (highest dose often 114 µM), for inactives: top-dose activity change, negative = inhibition, actives largely listed as inhibitors. 360,000 compounds, 4.4% hits. AID 504333, 2011; also: % is scaled to controls: 0 for no effect and ±100 for the full control effect; nearly all actives have a fitted effect of over 60% in size
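AlphaScreen displacement of biotin-H3(5-23)K14Ac peptide (50 nM final) from BAZ2B (50 nM final) in PBS pH 7.4, 0.01% Tween-20; complex preformed 30 min RT, then compounds (top 110 uM) 30 min RT, beads 20 min dark.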
Sfp inh: qHTS Assay for Inhibitors of Bacillus subtilis Sfp phosphopantetheinyl transferase (PPTase). Biochemical Sfp PPTase activity, qHTS. 4'-phosphopantetheinyl transferase ffp (Bacillus subtilis), Q9F4F7. 310,000 compounds, 3.5% hits. Potency, µM, for the others: largest response in the series, negative = inhibition, usual class: inhibitors;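 also: the enzyme is Sfp with the accession as filed and its product quenches rhodamine fluorescence; 0% = enzyme reaction without inhibitor and -100% = no enzyme wells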
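Fluorescence-quenching assay: 15 nM Sfp-PPTase preincubated 15 min at room temperature with compound, then 5 uM rhodamine-CoA and 12.5 uM BHQ-2-labelled YbbR peptide added. Fluorescence (ex 525/em 598 nm) read at start and after 30 min; difference gives rate.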
JMJD2A Tudor: qHTS Assay for Inhibitors of JMJD2A-Tudor Domain. Lysine-specific demethylase 4A (Homo sapiens), O75164. AlphaScreen JMJD2A-Tudor / H3K4me3 peptide binding. Potency, µM (doses to about 114 µM), for inactives: top-dose activity change, negative = inhibition, most hits filed as inhibitors. 390,000 compounds, 4.4% hits; also: % is scaled to controls: 0 for no effect and ±100 for the full control effect; nearly all actives have a fitted effect of over 50% in size
G9a block: qHTS Assay for Inhibitors of Histone Lysine Methyltransferase G9a; G9a H3K9 monomethylation, AlphaScreen, 2 h; Potency, µM (highest dose often 102 µM), without a hit: at the highest dose activity, negative = inhibition, hits mostly inhibitors; 350,000 compounds, 8.8% hits; AID 504332, 2011; also: % is scaled to controls: 0 for no effect and ±100 for the full control effect; nearly all actives have a fitted effect of over 75% in size
Target sequence (Q96KQ7 913-1193 limits assumed): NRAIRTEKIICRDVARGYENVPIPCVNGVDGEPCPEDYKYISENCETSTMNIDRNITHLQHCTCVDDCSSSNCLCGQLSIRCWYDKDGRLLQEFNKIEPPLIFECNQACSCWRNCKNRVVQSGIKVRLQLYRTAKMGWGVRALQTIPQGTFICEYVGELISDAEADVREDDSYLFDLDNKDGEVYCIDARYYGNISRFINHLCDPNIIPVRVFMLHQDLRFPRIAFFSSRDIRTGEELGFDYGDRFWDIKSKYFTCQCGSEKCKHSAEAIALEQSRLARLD
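Enzyme 20 nM + cpd, 15 min RT; add b-H3K9 pep 500 nM / SAM 20 uM; 2 h RT; anti-H3K9me1 Ab 0.5 ug/mL + SA donor / anti-rabbit acceptor beads 20 ug/mL each, 10 min; AlphaScreen read.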
HP1b chromo inh: HTS for Inhibitors of HP1-beta Chromodomain Interactions with Methylated Histone Tails | Chromobox protein homolog 1 (Homo sapiens), P83916 | AlphaScreen HP1-beta / biotin-H3K9me3 peptide binding | Potency, µM (highest dose often 114 µM), for inactives: at the highest dose activity change, negative = inhibition, actives largely listed as inhibitors | 390,000 compounds, 0.56% hits | AID 540317, 2011; also: nearly all actives have a fitted effect of over 70% in size
Target sequence (P83916 whole entry, looked up): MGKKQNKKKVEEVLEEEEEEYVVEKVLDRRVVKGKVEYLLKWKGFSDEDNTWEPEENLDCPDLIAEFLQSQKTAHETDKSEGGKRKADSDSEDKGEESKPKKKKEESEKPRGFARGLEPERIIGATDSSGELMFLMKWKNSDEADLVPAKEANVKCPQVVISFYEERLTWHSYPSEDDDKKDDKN
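HP1-beta protein (50 nM final) preincubated 30 min at room temperature with biotinylated H3(1-18)K9me3 peptide (50 nM) in PBS pH 7.4, 0.01% Tween-20, then compound added for 30 min. AlphaScreen streptavidin donor/nickel chelate acceptor beads (10 ug/mL final), 30 min dark, luminescence read.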
* = called active by the depositor; ? = inconclusive; nt = no result shown; ! = repeats disagree; [ ] = remark or other dose. Calls follow the shape of the dose curve; as a rule, active = well fitted curve in the direction sought with a large enough effect; inconclusive = small, poorly fitted or top-dose-only effect, or another doubt; inactive = no such curve, though single readings can be large; an effect the other way counts as inactive or inconclusive. Potency is read from the fitted curve at half-maximal effect.

SMILES | BAZ2B block | Sfp inh | JMJD2A Tudor | G9a block | HP1b chromo inh
COc1cc(NC2c3ncccc3C(=O)N2Cc2ccco2)cc(OC)c1OC (stereo not given) | -8% | -30% | -20% | 35µM* | 20%
Cc1cccnc1NC(=O)c1ccc2c(c1)OCCO2 | 13% | nt | -9% | 0% | 24%
CCC(c1nc2ccccc2c(=O)n1-c1cccnc1)N1C(=O)c2ccccc2C1=O (stereo not given) | 2% | 10% | -11% | -2%[59 µM] | 8%
CCOc1ccc(NC(=O)c2cc(S(=O)(=O)NC3CCCCCC3)ccc2F)cc1 | 1% | nt | -29% | 1%[59 µM] | -1%
Cc1ccccc1N1CC(C(=O)N2CCCCCC2)CC1=O (stereo not given) | -3% | nt | 9% | -14%[59 µM] | 20%
Cc1ccc(CS(=O)(=O)c2ncc(Cl)c(C(=O)Nc3nnc(C(C)C)s3)n2)cc1 | -13% | ? | ? | 45µM* | 33%[57 µM]
O=S(=O)(c1ccc(Cl)cc1)c1nnn2c1nc(NCc1ccc3c(c1)OCO3)c1sccc12 | -13% | nt | -11% | -28%[59 µM] | 34%
N#CC1=C(N)Oc2cc(N)ccc2C1c1ccccc1F (stereo not given) | -37% | -3% | -13% | ? | 6%
CN(c1ccccc1)S(=O)(=O)c1cccc(C(=O)Nc2ccc(N3CCOCC3)cc2)c1 | ? | nt | ? | 56µM* | -29%
Cc1ccc(C(=O)Nc2nc3c(s2)CCCC3)o1 | -35% | -10% | -33% | 56µM* | 12%
COCc1cc(=O)[nH]c(/N=C(\N)Nc2ccc(Cl)c(Cl)c2)n1 | 6% | -4% | 2% | nt | 12%
O=C(CC1C(=O)NCCN1Cc1cccc(Oc2ccccc2)c1)NCC1CCOCC1 (stereo not given) | -28% | -8% | -17% | 45µM* | 47%
O=C(COc1ccc2c3c(c(=O)oc2c1)CCC3)N1CCCCC1 | -7% | 14% | -12% | -1% | 4%
O=C(COc1ccc(Cl)cc1Cl)NC1CCSC1=O (stereo not given) | 13% | -6% | -7% | -30%[12.7 µM] | 32%
CCCc1nc2oc(C(=O)c3ccccc3)c(N)c2c2c1COC(C)(C)C2 | -4% | 15% | 0% | ? | 35%
CC(=O)NC1C(=O)N(CCc2ccccc2)c2ccc(Br)cc21 (stereo not given) | -3% | -18% | -22% | 11µM* | 24%
Cc1ccc(Nc2c(-c3cc(Br)ccc3F)nc3cc(C)ccn23)cc1 | ? | nt | -23% | ? | ?
CC(=O)Nc1ccc(CN2CCN(c3cccc(C(F)(F)F)c3)CC2)cc1 | 50µM* | -28% | 2.5µM* | ? | -50%
Cc1cc(C)cc(N(CC(=O)Nc2ccc(C(F)(F)F)cc2)S(=O)(=O)c2c(C)[nH]c(=O)[nH]c2=O)c1 | -22% | 21% | -26% | 25µM* | 6%[57 µM]
CCOC(=O)CSc1nnnn1-c1cccc2ccccc12 | 13% | -2% | 12% | 10µM* | 75%
COc1cccc(C2C3=C(N=c4s/c(=C\c5ccc(O)cc5)c(=O)n42)c2ccccc2CC3)c1OC (stereo not given) | 5% | 5% | -24% | 16%[59 µM] | 7%
Cc1cc(C)c2c(=O)n(CC(=O)NCCCN3CCN(c4ccccc4F)CC3)sc2n1 | ? | 4.5µM* | 1µM* | 1.1µM* | 2.5µM*
CCN(CC)CCN(C(=O)c1ccc(N2C(=O)CCC2=O)cc1)c1nc2cc3c(cc2s1)OCCO3 | nt | ? | -32% | 50µM* | 13%[57 µM]
CCOC(=O)c1sc(NC(=O)/C=C/c2cnn(CC)c2C)c(C(=O)OCC)c1C | 6% | 25µM* | -12% | ? | -13%
CC(C)(C)C1CCC(OCC(O)CN2CCN(c3ccccn3)CC2)CC1 (stereo not given) | ? | 5% | ? | 32µM* | 24%
SMILES | BAZ2B block | Sfp inh | JMJD2A Tudor | G9a block | HP1b chromo inh
O=C1CSc2ccc(C(=O)Nc3cccc(S(=O)(=O)Nc4ccc(Br)cc4)c3)cc2N1 | ? | 35µM* | ? | ? | -24%
Cc1ccc(S(=O)(=O)N/N=C/c2c(F)cccc2Cl)cc1 | -3% | 13% | 4% | ? | 34%
Cc1cccc(C)c1-n1c(C)cc(/C=N/NC(N)=S)c1C | 45µM* | ? | 50µM* | 50µM* | -63%
Cc1ccccc1C(OCC(O)CN1CCC(C(N)=O)CC1)c1ccccc1 (stereo not given) | -11% | 8% | -11% | -7% | -1%
CCOC(=O)C1CCCN(C2CC(=O)N(c3ccc(N4C(=O)CC(N5CCCC(C(=O)OCC)C5)C4=O)cc3)C2=O)C1 (stereo not given) | 50µM* | -28% | -3% | 32µM* | 42%
O=C(CSc1ccccc1)N1CCCC(Nc2ccccc2)C1 (stereo not given) | -31% | 6% | 16µM* | -5% | -3%
Cc1cc2c(n1-c1ccc(Br)cc1)CC(C)(C)CC2=O | ? | 5% | ? | -69% | -9%
FC(F)(F)c1cccc(NCc2n[nH]c(=S)n2C2CCCCC2)c1 | ? | 22% | ? | 28µM* | 32%
COC(=O)N/N=C\c1c(C)[nH]n(-c2ccccc2)c1=O | ? | -18% | ? | 1.8µM* | 14%
C/C(N)=C(/C#N)C(=O)COC(=O)c1ccc(OCC2CCCO2)cc1 (stereo not given) | 4% | -8% | -7% | ? | -10%
Cc1cc2nc3s/c(=C/c4ccc(-c5ccccc5C(=O)O)o4)c(=O)n3c2cc1C | 50µM* | 79µM* | 32µM* | 3.5µM* | ?
Clc1ccc(CNCC2CCCO2)c(Cl)c1 (stereo not given) | nt | nt | -2% | nt | 50%
CC(=O)Nc1ccc(S(=O)(=O)NCCc2cc3c(C)ccc(C)c3[nH]c2=O)cc1 | -5% | 2% | -7% | 13% | 68%
Cc1ccc(CNC(=O)c2ccc(Br)o2)cc1 | -22% | -26% | -9% | -57%[12.7 µM] | 8%
O=c1/c(=C/c2cccc3ccccc23)sc2ncnn12 | ? | 12% | -14% | ? | 10%
O=c1c2cc(O)c(O)cc2oc2cc(O)c(C3OC(CO)C(O)C(O)C3O)c(O)c12 (stereo not given) | 13µM* | -61% | 7.9µM* | 2.8µM* | ?
COc1ccc(CCNC(=O)C/C(C)=N/NC(=O)c2ccc([N+](=O)[O-])cc2Cl)cc1OC | 3% | 4% | -2% | 16% | 38%
O=C(Nc1cccc(Cl)c1)N1CCOCC1 | -7% | 4% | -11% | 7% | 15%

Screening data from PubChem.
